BJeLR lethal – BJeLR cell viability loss; BJeLR (HRASV12) viability, CellTiter-Glo ATP luminescence, 48 h; inhibition, % (test concentration not listed); 300,000 tested, 0.17% active; AID 1554; in the data active means inhibition above about 50%
Mtb hypoxia inh – reduces hypoxia-regulated biosensor signal in M. tuberculosis. M. tuberculosis hypoxia-regulated fluorescent reporter, fluorescence. fluorescence inhibition, % (test concentration not listed). 300,000 tested, 0.1% active. AID 1159583; in the data active means fluorescence inhibition mostly above about 23%, no sharp cut-off; inactive means mostly below about 17%
RecA splice inh – Mtb RecA intein splicing inhibition; inhibition, % (no concentration beside the values); P9WHJ3; AID 2221; 290,000 tested, 0.75% active; cell-free RecA intein splicing, fluorescence; in the data active means inhibition above about 30%;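 further: 0% = vehicle wells and 100% = reference inhibitor control wells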
Target sequence (P9WHJ3 whole entry, looked up, canonical isoform): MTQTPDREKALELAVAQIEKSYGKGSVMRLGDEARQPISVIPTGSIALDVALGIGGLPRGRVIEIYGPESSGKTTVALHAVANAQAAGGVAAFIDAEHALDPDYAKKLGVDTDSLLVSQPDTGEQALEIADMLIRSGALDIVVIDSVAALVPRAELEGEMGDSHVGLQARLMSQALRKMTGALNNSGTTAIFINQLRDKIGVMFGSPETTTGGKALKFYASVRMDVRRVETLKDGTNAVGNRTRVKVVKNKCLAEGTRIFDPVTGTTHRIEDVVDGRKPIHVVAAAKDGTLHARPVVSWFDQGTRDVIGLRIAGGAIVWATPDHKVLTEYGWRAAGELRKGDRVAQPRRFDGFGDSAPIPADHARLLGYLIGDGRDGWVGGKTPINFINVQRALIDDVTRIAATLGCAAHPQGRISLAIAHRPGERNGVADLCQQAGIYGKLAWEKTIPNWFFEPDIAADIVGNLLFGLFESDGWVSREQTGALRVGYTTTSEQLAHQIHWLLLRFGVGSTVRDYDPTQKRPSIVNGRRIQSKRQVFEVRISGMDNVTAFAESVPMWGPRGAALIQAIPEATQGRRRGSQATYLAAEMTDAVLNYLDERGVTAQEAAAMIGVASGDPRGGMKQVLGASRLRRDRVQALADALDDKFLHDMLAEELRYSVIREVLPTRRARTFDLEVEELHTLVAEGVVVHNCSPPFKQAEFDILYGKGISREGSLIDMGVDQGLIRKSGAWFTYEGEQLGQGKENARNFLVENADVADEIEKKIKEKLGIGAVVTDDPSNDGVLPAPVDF
Sa ugtP lethal – compounds lethal to S. aureus RN4220 ugtP deletion mutant | OD600 growth, 16 h | growth inhibition, % (concentration not given with the values) | 330,000 tested, 0.54% active; in the data active means growth inhibition above about 68%;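 further: plate controls were untreated wells for no effect and antibiotic for full effect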
CCHFV vOTU inh – blocks the CCHF virus ovarian tumor domain protease. CCHFV vOTU protease, Pep-AMC fluorescence. inhibition, % at 11.5 µM. 370,000 tested, 0.55% active. AID 651958; in the data active means inhibition above about 30%; further: 0% = vehicle wells with enzyme and 100% = no enzyme wells
Sa RN4220 lethal – S. aureus RN4220 growth inhibition. OD600, 16 h. 330,000 tested, 0.33% active. AID 1259311. inhibition, % (concentration not given with the values); in the data active means inhibition above about 85%;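 further: plate controls were untreated cells for no effect and reference antibiotic for full effect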
* marks the source's active call; other numbers are inactive results. A selection: hits, their analogues and other compounds. The true share with any hit is near 1.6%.

Results for N#Cc1ccc(C(=O)Nc2nnc(-c3cccs3)o2)cc1 ?
BJeLR lethal: 4.4; Mtb hypoxia inh: -8.2; RecA splice inh: 2.3; Sa ugtP lethal: 33.2; CCHFV vOTU inh: 0.8; Sa RN4220 lethal: 51.3

How did CNC(=S)NN=Cc1cc(C)n(-c2ccc(Cl)c(Cl)c2)c1C do in these assays?
Mtb hypoxia inh: 6.9; Sa ugtP lethal: -19.3; Sa RN4220 lethal: 3.8

What do the screens show for `O=C(/C=C/c1cccc2ccccc12)c1ccncc1`?
BJeLR lethal: 70.8*; Mtb hypoxia inh: 22.1; RecA splice inh: 6.2; Sa ugtP lethal: -2.8; CCHFV vOTU inh: 0.3; Sa RN4220 lethal: 11.8

How did COc1cc(OC)c(NC(=O)C(=O)CC(=O)c2ccc(C)cc2C)cc1Cl do in these assays?
BJeLR lethal: 3.9; Mtb hypoxia inh: 5.0; RecA splice inh: -10.1; Sa ugtP lethal: 68.6; CCHFV vOTU inh: 5.8; Sa RN4220 lethal: 84.6*

What do the screens show for `Cc1ccc(C(=O)NC(C#N)=C(Cl)Cl)cc1`?
BJeLR lethal: 13.1; Mtb hypoxia inh: 0.2; RecA splice inh: 33.2*; Sa ugtP lethal: 9.7; CCHFV vOTU inh: 7.2; Sa RN4220 lethal: 8.6

How did NC(=O)c1oc2ccccc2c1NC(=O)c1ccc(F)cc1 do in these assays?
BJeLR lethal: -11.7; Mtb hypoxia inh: 4.6; RecA splice inh: -3.1; Sa ugtP lethal: 11.6; CCHFV vOTU inh: -0.2; Sa RN4220 lethal: -1.2

Results for O=C(C(=Cc1ccccc1)c1ccccc1)N1CCCCC1 ?
Mtb hypoxia inh: 13.9; Sa ugtP lethal: 13.0; Sa RN4220 lethal: 8.6

How did COc1ccc(S(=O)(=O)N2c3cc(Cl)ccc3Oc3nc4ccccc4nc32)cc1 do in these assays?
BJeLR lethal: 74.2*; RecA splice inh: -3.4; Sa ugtP lethal: -4.9; CCHFV vOTU inh: 8.4; Sa RN4220 lethal: -3.4

What do the screens show for `COC(=O)Nc1ccc(S(=O)(=O)N2CCC(C)CC2)cc1`?
BJeLR lethal: 1.8; Mtb hypoxia inh: 12.4; RecA splice inh: 1.4; Sa ugtP lethal: -1.8; CCHFV vOTU inh: -8.8; Sa RN4220 lethal: 9.1

Results for CC1CCN(C(=O)C2CCN(c3ncnc4c3nc3n4CCCCC3)CC2)CC1 ?
BJeLR lethal: -6.9; Mtb hypoxia inh: 28.4*; RecA splice inh: -6.0; Sa ugtP lethal: 7.3; CCHFV vOTU inh: 0.4; Sa RN4220 lethal: 1.3

How did COc1ccc(-c2noc(-c3ccccc3C(=O)N3CCOCC3)n2)cc1 do in these assays?
BJeLR lethal: -21.0; Mtb hypoxia inh: 2.2; RecA splice inh: 0.9; Sa ugtP lethal: -2.4; CCHFV vOTU inh: 3.7; Sa RN4220 lethal: 0.7

How did COc1ccc(CN(C(CO)CC(C)C)S(=O)(=O)N(Cc2ccccc2)C(CO)CC(C)C)cc1 (configuration not stated) do in these assays?
Mtb hypoxia inh: 6.6; Sa ugtP lethal: -3.6; Sa RN4220 lethal: 2.3

Results for Cc1cnc(C(=O)NC(C)CCc2ccccc2)cn1 (configuration not stated) ?
BJeLR lethal: 14.4; Mtb hypoxia inh: 38.5*; RecA splice inh: -0.6; Sa ugtP lethal: 0.4; CCHFV vOTU inh: 1.9; Sa RN4220 lethal: -1.6

How did CCOC(=O)C1(CCOc2ccccc2)CCN(Cc2ccc(O)c(OC)c2)CC1 do in these assays?
BJeLR lethal: 5.0; Mtb hypoxia inh: 16.7; RecA splice inh: 4.7; Sa ugtP lethal: 7.9; CCHFV vOTU inh: -5.3; Sa RN4220 lethal: 6.1

What do the screens show for `CN1CC2C3C(=O)N(Cc4ccccc4)C(=O)C3[C@](Cc3ccccc3)(C1=O)N2C(=O)c1ccc(C(F)(F)F)cc1` (some centres not stated)?
Mtb hypoxia inh: -2.7; Sa ugtP lethal: -19.1; Sa RN4220 lethal: 4.2

Results for COc1ccccc1/C=C1\SC(=S)N(CCC(=O)NCCCn2ccnc2)C1=O ?
BJeLR lethal: 77.7*; Mtb hypoxia inh: 5.6; RecA splice inh: 2.7; Sa ugtP lethal: 12.3; CCHFV vOTU inh: 13.1; Sa RN4220 lethal: 7.1

How did O=C(NCc1ccccc1)C1=CC(C2CCCCC2)CC(OCCCCO)O1 (configuration not stated) do in these assays?
Mtb hypoxia inh: 13.7; Sa ugtP lethal: 4.7; Sa RN4220 lethal: 6.6

How did C=CCn1c(=O)c(C(=O)Nc2ccc(C)cn2)c(O)c2ccccc21 do in these assays?
BJeLR lethal: -2.0; Mtb hypoxia inh: 8.7; RecA splice inh: -2.0; Sa ugtP lethal: 100.5*; CCHFV vOTU inh: -7.4; Sa RN4220 lethal: 96.2*

How did Cc1ccccc1Cn1cccc1C=C1C(=N)N2C=CSC2=NC1=O do in these assays?
Mtb hypoxia inh: 7.4; Sa ugtP lethal: -12.2; Sa RN4220 lethal: 1.6

Results for CC1CN(C(C)CO)C(=O)c2cccc(NC(=O)CCC(F)(F)F)c2OC1CN(C)S(=O)(=O)c1ccc(F)cc1 (configuration not stated) ?
Mtb hypoxia inh: 5.2; Sa ugtP lethal: 0.9; Sa RN4220 lethal: 3.8

What do the screens show for `C=C(C)C1CC[C@]2(C(=O)O)CC[C@]3(C)C(CCC4[C@@]5(C)CCC(O)C(C)(C)C5CC[C@]43C)C12` (some centres not stated)?
Mtb hypoxia inh: -5.4; Sa ugtP lethal: 18.7; Sa RN4220 lethal: 53.7

How did CC1CN(C(C)CO)C(=O)c2cccc(NC(=O)C3CC3)c2OC1CN(C)CC1CCCCC1 (configuration not stated) do in these assays?
Mtb hypoxia inh: 9.6; Sa ugtP lethal: 5.4; Sa RN4220 lethal: 1.4

How did COc1ccc(-c2ccc(C3C4C=CCC[C@@]4(C)C(=O)N3Cc3ccccc3)c(F)c2)cc1 (some centres not stated) do in these assays?
Mtb hypoxia inh: 11.0; Sa ugtP lethal: 11.9; Sa RN4220 lethal: 1.8

How did O=C1NC(=S)SC1=Cc1ccccc1Cl do in these assays?
Mtb hypoxia inh: 10.9; Sa ugtP lethal: 99.9*; CCHFV vOTU inh: 11.1; Sa RN4220 lethal: 98.4*

What do the screens show for `COC(=O)c1c(C)oc2ccc(N(C(=O)c3ccncc3)S(=O)(=O)c3ccc(C)cc3C)cc12`?
BJeLR lethal: 15.1; Mtb hypoxia inh: -4.0; RecA splice inh: 56.1*; Sa ugtP lethal: 3.2; CCHFV vOTU inh: -2.5; Sa RN4220 lethal: 6.9

What do the screens show for `O=C1NC(=S)S/C1=C\c1cc2ccccc2nc1N1CCCCC1`?
BJeLR lethal: 9.2; Mtb hypoxia inh: -0.9; RecA splice inh: 23.4; Sa ugtP lethal: 86.4*; CCHFV vOTU inh: -0.3; Sa RN4220 lethal: 84.4*

What do the screens show for `C=CCn1c(=O)c(C(=O)Nc2cccnc2)c(O)c2ccccc21`?
BJeLR lethal: -1.8; RecA splice inh: 0.9; Sa ugtP lethal: 61.2; CCHFV vOTU inh: 17.4; Sa RN4220 lethal: 98.8*

How did CC12CCC(C(=NO)C1=NO)C2(C)C (configuration not stated) do in these assays?
Mtb hypoxia inh: 19.3; Sa ugtP lethal: 2.8; CCHFV vOTU inh: 5.9; Sa RN4220 lethal: 4.3

How did CCCC1C[C@@]1(CCC)C(NP(=O)(c1ccccc1)c1ccccc1)c1ccc(C(=O)OC)cc1 (some centres not stated) do in these assays?
Mtb hypoxia inh: 5.7; Sa ugtP lethal: 20.3; Sa RN4220 lethal: -4.5
